From ChEMBL document CHEMBL3988442, “University of Dundee, Small-Polar-MMV Screening Library” (2021)
Among all 38,000 compounds or so, about 1,200 (3.2%) showed an effect of 50% or more. The median lay at about -58%. This is one part of a sample in which strong results are shown more often than they occur.

Test system: Plasmodium falciparum
Assay: Calibr Malaria Delayed Death Assay SOP
Type: functional, organism-based
Set-up: scale not given: in the data most compounds retested in dose-response had high values
Details: concentration 4.99e-06 (unit not given; other assays of the set use mol/L)

Question: `CN(Cc1noc2c1CCCC2)C(=O)Nc1cncc(F)c1` was tested. Which “Percent Effect” value did it give?
Answer: The value was -40.24%.

Question: For `CN(C)CC1(O)CCCN(C(=O)Cn2nc3ccccc3n2)CC1` (stereo not drawn), which “Percent Effect” value is on record?
Answer: The value was -95.76%.

Question: With `Cc1nc(C2CCNCC2)cc(N2CCOc3ccccc3C2)n1` as the compound, how does the “Percent Effect” value read?
Answer: Its value is 46.26%.

Question: For `O=C(c1cc2c(s1)CCCCC2)N1CCC(c2ncc[nH]2)CC1`, which “Percent Effect” value is on record?
Answer: The value was -34.19%.

Question: `COCC(=O)Nc1ccnn1-c1ccc(Cl)cc1` was tested. Which “Percent Effect” value did it give?
Answer: Its value is 67.79%.

Question: How did the “Percent Effect” value turn out when `CCCN(C)CC1CCN(c2ccc(Br)c(C)n2)C1` (stereo not drawn) was run?
Answer: Its value is 72.9%.

Question: How did the “Percent Effect” value turn out when `COCC(=O)N1CCc2ccccc2C12CCNCC2.Cl` was run?
Answer: Its value is -57.82%.

Question: With `Cc1ncsc1-c1nnc(C2CCN(Cc3ccccc3Cl)CC2)o1` as the compound, how does the “Percent Effect” value read?
Answer: The value was -108%.

Question: `COc1ccc(C(N)=O)cc1NCc1ncc(-c2cccs2)o1` was tested. Which “Percent Effect” value did it give?
Answer: The value was -57.49%.

Question: With `CCN1CC(CN2CCOCC2)Oc2ncccc2C1=O` (stereo not drawn) as the compound, how does the “Percent Effect” value read?
Answer: Its value is -121.7%.

Question: With `Cc1ccc(CN2CCC3(CCCN(C(=O)N(C)C)C3)C2)cc1` (stereo not drawn) as the compound, how does the “Percent Effect” value read?
Answer: Its value is -64.1%.

Question: `CCOC(=O)N1CCN(c2nc(C)ncc2CC)CC1` was tested. Which “Percent Effect” value did it give?
Answer: The value was -56.83%.

Question: `CCCNC(=O)c1cc2c(s1)CCN2C(=O)c1ccccc1` was tested. Which “Percent Effect” value did it give?
Answer: The value was -140.9%.

Question: Which “Percent Effect” value does the source give for `CC(C)Nc1nc2c(s1)C(=O)CN(C(=O)NCc1ccccc1)C2` here?
Answer: Its value is -132.7%.

Question: Which “Percent Effect” value does the source give for `O=C(CN1CCc2onc(-c3ccccc3F)c2C1)NC1CC1` here?
Answer: Its value is -100.2%.

Question: With `CCOCCN1CCN(CC(O)c2ccc(C)c(C)c2)CC1` (stereo not drawn) as the compound, how does the “Percent Effect” value read?
Answer: The value was -16.95%.

Question: Which “Percent Effect” value does the source give for `CN1CCC(NCC2(O)CCCN(Cc3ccccc3F)C2=O)CC1` (stereo not drawn) here?
Answer: The value was 4.135%.

Question: With `CC(CNC(=O)c1ccco1)N1CCc2sccc2C1` (stereo not drawn) as the compound, how does the “Percent Effect” value read?
Answer: The value was -89.83%.

Question: For `COc1ccc(C(C(=O)O)N(C)CCN2CCOCC2)c(C)c1` (stereo not drawn), which “Percent Effect” value is on record?
Answer: Its value is -92.34%.

Question: For `O=S1(=O)CCN2C(=N1)Oc1ccc(S(=O)(=O)N3CCCC3)cc12`, which “Percent Effect” value is on record?
Answer: The value was -88.45%.

Question: For `Cc1cc(NC(=O)C2CN(Cc3ccccc3)CCO2)ccn1` (stereo not drawn), which “Percent Effect” value is on record?
Answer: Its value is -48%.

Question: Which “Percent Effect” value does the source give for `COCCC1COC2(CCN(C(=O)c3cccn3C)CC2)C1` (stereo not drawn) here?
Answer: Its value is -157.5%.

Question: Which “Percent Effect” value does the source give for `O=C1CC(c2ccccc2)c2cnn(C3CCCC3)c2N1` (stereo not drawn) here?
Answer: The value was -174.4%.

Question: How did the “Percent Effect” value turn out when `CCc1nc(CN2CCCN(C(=O)c3ccco3)CC2)cs1` was run?
Answer: The value was -4.304%.

Question: `CC(NCCc1nccn1Cc1ccccc1)c1ccsc1` (stereo not drawn) was tested. Which “Percent Effect” value did it give?
Answer: The value was 82.98%.

Question: How did the “Percent Effect” value turn out when `Cc1noc([C@@H]2CCO[C@@H]3CCN(Cc4nccs4)C[C@@H]32)n1` was run?
Answer: The value was -49.2%.

Question: With `CNS(=O)(=O)c1cccc(C(C)NCc2ccco2)c1` (stereo not drawn) as the compound, how does the “Percent Effect” value read?
Answer: Its value is 0.2758%.

Question: Which “Percent Effect” value does the source give for `CCCc1nnc(N2CCN(c3ccccc3F)CC2)o1` here?
Answer: The value was -72.7%.

Question: How did the “Percent Effect” value turn out when `O=C1N(Cc2cccc(F)c2F)CCCC1(O)CNCC1CCCCC1` (stereo not drawn) was run?
Answer: The value was 73.31%.

Question: With `CCN1CCC(Cn2ccc3c(OC)c(OC)ccc3c2=O)C1` (stereo not drawn) as the compound, how does the “Percent Effect” value read?
Answer: The value was 20.65%.

Question: How did the “Percent Effect” value turn out when `O=C(NCC1(O)CCC1)c1c(O)cc(Cl)cc1Cl` was run?
Answer: The value was -101.6%.

Question: Which “Percent Effect” value does the source give for `Cc1cc(C)c2nc(CN3CCCC(c4cc[nH]n4)C3)cc(O)c2c1` (stereo not drawn) here?
Answer: The value was 52.56%.

Question: With `Cc1nn(C)c(C)c1C1COCCN1c1ncncc1Br` (stereo not drawn) as the compound, how does the “Percent Effect” value read?
Answer: The value was -86.62%.

Question: With `CS(=O)(=O)N1C[C@H]2CN(CC3CC3)C(=O)[C@H]2C1` as the compound, how does the “Percent Effect” value read?
Answer: Its value is -17.38%.

Question: How did the “Percent Effect” value turn out when `CCC(c1ccncc1)N(C)S(C)(=O)=O` (stereo not drawn) was run?
Answer: Its value is -63.43%.

Question: `Cc1nc(C)c2c(n1)CCN(Cc1nccn1C)CC2.O=C(O)C(F)(F)F` was tested. Which “Percent Effect” value did it give?
Answer: Its value is -117.5%.

Question: `CC1CCN(CCCNS(=O)(=O)c2cccc(F)c2)CC1.Cl` was tested. Which “Percent Effect” value did it give?
Answer: The value was 53.06%.

Question: With `Cc1ccc(NC2CCN(C(=O)COc3ccccc3)CC2)nn1` as the compound, how does the “Percent Effect” value read?
Answer: Its value is -125.7%.

Question: Which “Percent Effect” value does the source give for `Cc1nnc([C@@H]2CC[C@@H]3[C@@H](CCN3C3CCC3)O2)o1` here?
Answer: Its value is -20.01%.

Question: Which “Percent Effect” value does the source give for `COc1ccc(CN(C)CC(=O)c2ccc3[nH]c(=O)[nH]c3c2)cc1F` here?
Answer: The value was -24.42%.

Question: How did the “Percent Effect” value turn out when `Cc1nc(NCc2ccc(C)o2)cc(C2CCNCC2)n1` was run?
Answer: Its value is -133.8%.

Question: Which “Percent Effect” value does the source give for `CCCN(CCC)c1ncc(S(=O)(=O)c2ccc(OC)cc2)c(N)n1` here?
Answer: Its value is 66.8%.

Question: With `Cc1noc(C)c1CN1C(=O)[C@H]2CC[C@@H]1CN(Cc1cccc(O)c1)C2` as the compound, how does the “Percent Effect” value read?
Answer: Its value is -156.5%.

Question: How did the “Percent Effect” value turn out when `COCCN(C/C=C/c1ccccc1)Cc1nccs1` was run?
Answer: The value was -11.48%.

Question: With `CCCNS(=O)(=O)Cc1ccc(Br)cc1` as the compound, how does the “Percent Effect” value read?
Answer: Its value is -18.14%.

Question: `CC(=O)N(Cc1noc(C2CC2)n1)C1CCN(Cc2ccccn2)C1` (stereo not drawn) was tested. Which “Percent Effect” value did it give?
Answer: The value was -1.635%.

Question: With `Cc1ccc2c(c1)C1(CCNCC1)CC2NC1CC1.Cl.Cl` (stereo not drawn) as the compound, how does the “Percent Effect” value read?
Answer: Its value is 73.32%.

Question: With `CC(C)(NCc1ccc(C#N)cc1)c1ccc2c(c1)OCO2` as the compound, how does the “Percent Effect” value read?
Answer: The value was -3.807%.

Question: How did the “Percent Effect” value turn out when `O=C(O)C(F)(F)F.O=C(O)C(F)(F)F.O=C(c1ccnnc1)N1CCN(Cc2cccnc2)c2ncccc2C1` was run?
Answer: The value was -70.53%.

Question: How did the “Percent Effect” value turn out when `c1ccc(Cc2n[nH]c(C3CCOC3)n2)cc1` (stereo not drawn) was run?
Answer: The value was -53.42%.

Question: Which “Percent Effect” value does the source give for `Cc1cnc2c(S(=O)(=O)NCC3CC3)cccc2c1` here?
Answer: The value was -114.6%.

Question: Which “Percent Effect” value does the source give for `Clc1ccccc1C1(c2ccnc(-c3ncccn3)n2)CCNCC1` here?
Answer: The value was -58.98%.

Question: For `CCn1ccnc1CN1CCCC1C(=O)Nc1nccs1` (stereo not drawn), which “Percent Effect” value is on record?
Answer: Its value is 84.6%.

Question: Which “Percent Effect” value does the source give for `CCc1nc(CN2CCCN(C(=O)CCOC(C)C)CC2)cs1` here?
Answer: The value was -60.5%.

Question: How did the “Percent Effect” value turn out when `COCC(O)CN(C)c1ccnc2cc(Br)ccc12` (stereo not drawn) was run?
Answer: Its value is 94.48%.

Question: How did the “Percent Effect” value turn out when `CN(C)CCn1c(=O)n(C)c(=O)c2ccccc21.Cl` was run?
Answer: Its value is -12.02%.

Question: With `CNC(=O)CN1CCC(CN(C)Cc2ccccc2N(C)C)CC1` as the compound, how does the “Percent Effect” value read?
Answer: The value was -85.31%.

Question: For `CCn1cc(CN2CCCC(c3[nH]ncc3-c3ccc(C)cc3)C2)cn1` (stereo not drawn), which “Percent Effect” value is on record?
Answer: Its value is 60.35%.

Question: Which “Percent Effect” value does the source give for `CCCN1CCCN(S(=O)(=O)c2cnc3onc(C)c3c2)CC1` here?
Answer: The value was -59.23%.

Question: For `COCCN1CCc2nc(SCc3ccc(F)cc3)[nH]c(=O)c2C1`, which “Percent Effect” value is on record?
Answer: Its value is -62.28%.

Question: For `Cc1c(C)n(CC(O)CN2CCN(CCO)CC2)c2c(Cl)cccc12.Cl` (stereo not drawn), which “Percent Effect” value is on record?
Answer: Its value is 88.07%.

Question: With `COc1ccccc1CN(Cc1cccnc1)CC1CCCO1.O=C(O)CC(O)(CC(=O)O)C(=O)O` (stereo not drawn) as the compound, how does the “Percent Effect” value read?
Answer: The value was -1.656%.

Question: With `Cc1nnc(NC(=O)NCc2ccc(OC3CCCC3)nc2)s1` as the compound, how does the “Percent Effect” value read?
Answer: The value was 2.114%.

Question: How did the “Percent Effect” value turn out when `Cc1ccccc1CCC1CCCN(Cc2nnc(-c3ccco3)o2)C1` (stereo not drawn) was run?
Answer: The value was -11.7%.

Question: With `CC(=O)NCC(=O)N1CCC(C2CCN(Cc3ccc(Cl)cc3)C2)CC1` (stereo not drawn) as the compound, how does the “Percent Effect” value read?
Answer: Its value is 1.574%.

Question: With `Cc1cnn(CCNCc2nccn2CC(F)(F)F)c1` as the compound, how does the “Percent Effect” value read?
Answer: The value was 12.08%.

Question: For `c1ccc2sc(N3CCC4(CCCN4Cc4ncc[nH]4)CC3)nc2c1`, which “Percent Effect” value is on record?
Answer: Its value is 19.28%.

Question: `COc1ccc(CNC(C)c2cccc(Br)c2)c(OC)c1OC.Cl` (stereo not drawn) was tested. Which “Percent Effect” value did it give?
Answer: Its value is 66.18%.
